58 compounds from paper PMC4336329 (PLoS ONE, 2015) can be followed below.

SMILES strings stand for the structures. The whole screen tested about 310,000 compounds, of which about 14,000 (4.5%) showed an effect of 50% or more. The effect is printed as a negative number. Many of the other results were omitted from the sample, so strong results are more common in it than they were.
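Note: peak tail current of the secondary pulse compared with the same well before compound.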

Sequence of human ether-à-go-go-related gene (hERG) potassium channel (Q12809 whole entry, looked up): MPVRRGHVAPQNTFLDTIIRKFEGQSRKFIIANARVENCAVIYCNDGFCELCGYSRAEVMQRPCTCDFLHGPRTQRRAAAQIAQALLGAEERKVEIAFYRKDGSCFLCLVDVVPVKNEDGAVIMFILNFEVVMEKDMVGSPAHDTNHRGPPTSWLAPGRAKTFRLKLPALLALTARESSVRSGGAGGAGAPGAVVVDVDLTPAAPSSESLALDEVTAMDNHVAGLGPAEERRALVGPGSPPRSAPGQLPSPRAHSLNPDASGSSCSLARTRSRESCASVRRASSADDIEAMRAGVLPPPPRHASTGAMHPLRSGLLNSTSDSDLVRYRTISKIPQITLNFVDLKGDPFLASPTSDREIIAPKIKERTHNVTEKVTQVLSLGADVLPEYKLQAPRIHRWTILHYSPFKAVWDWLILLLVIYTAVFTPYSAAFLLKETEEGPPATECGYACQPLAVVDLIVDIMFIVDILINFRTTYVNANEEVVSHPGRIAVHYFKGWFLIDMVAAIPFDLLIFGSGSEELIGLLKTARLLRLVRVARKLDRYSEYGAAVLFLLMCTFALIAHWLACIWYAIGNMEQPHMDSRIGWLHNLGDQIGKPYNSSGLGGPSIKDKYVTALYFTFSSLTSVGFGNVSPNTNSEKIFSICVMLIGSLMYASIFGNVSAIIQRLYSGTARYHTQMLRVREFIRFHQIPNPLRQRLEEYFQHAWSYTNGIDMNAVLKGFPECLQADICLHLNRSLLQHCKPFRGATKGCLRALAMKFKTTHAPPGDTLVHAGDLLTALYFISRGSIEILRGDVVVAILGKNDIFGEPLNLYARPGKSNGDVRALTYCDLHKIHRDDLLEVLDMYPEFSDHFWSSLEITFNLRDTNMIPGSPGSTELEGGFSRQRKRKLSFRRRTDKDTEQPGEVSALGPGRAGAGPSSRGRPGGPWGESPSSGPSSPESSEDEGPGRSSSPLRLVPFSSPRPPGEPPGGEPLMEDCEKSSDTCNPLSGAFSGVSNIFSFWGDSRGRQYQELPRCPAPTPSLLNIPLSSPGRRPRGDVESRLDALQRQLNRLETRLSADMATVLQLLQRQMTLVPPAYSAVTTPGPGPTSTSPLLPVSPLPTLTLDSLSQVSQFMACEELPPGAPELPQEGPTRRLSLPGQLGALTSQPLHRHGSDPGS

This experiment addresses human ether-à-go-go-related gene (hERG) potassium channel (human, UniProt Q12809). Kind of experiment: primary screen, population patch clamp on CHO cells stably expressing hERG; higher = less effect of the substance.
Turning to `Cc1ccc(NC(=O)N(Cc2cccnc2)Cc2ccco2)cc1C`, the “hERG current change (%, negative = inhibition) at 10uM” value is -27.2%.
The same measure for `S=c1[nH]nc(Cc2cccs2)n1-c1ccccc1`: 16.2%.
Next, `CCOc1ccc(S(=O)(=O)N2CCOCC2)cc1NC(=O)CSCc1ccc(C)cc1`: -53.2%; `Cc1ccc(NC2c3ncccc3C(=O)N2C2CCCCC2)cc1` (stereo not shown): 5.93%; `CC(C)(C)n1nnnc1C(c1cccnc1)N1CCN(c2ccccc2)CC1` (stereo not shown): -8.19%.
Take `O=C(Nc1ccccn1)C1(c2ccccc2)CCCC1`: the “hERG current change (%, negative = inhibition) at 10uM” value is reported as -3.92%.
Next, `COc1cc2c(cc1OC)-c1cc(NC3CC3)nc(=O)n1CC2`: -24.8%.
Next, `OCCC1CN(Cc2ccon2)CCN1CCc1ccccc1` (stereo not shown): -19.2%; `CCCCNC(=S)Nc1ccc(Cl)cc1`: 3.01%; `CCn1c(O)c(C=Nc2ccccc2)sc1=O`: 13.9%.
Next, `CSCC[C@H](NC(=O)Nc1ccc(S(N)(=O)=O)cc1)C(=O)O`: 9.48%; `Cc1oc2c(c(C)cc3oc(=O)c(CC(=O)N[C@@H](CC(C)C)C(=O)O)c(C)c32)c1C`: 15.8%; `Cc1ccc(S(=O)(=O)N(c2cccc(C(F)(F)F)c2)C2C=CS(=O)(=O)C2)cc1` (stereo not shown): 6.3%.
`CCn1cc(CN2CCN(CCC(C)C)C(CCO)C2)c2ccccc21` (stereo not shown): the “hERG current change (%, negative = inhibition) at 10uM” value is listed as -31.9%.
Next, `O=C(Nc1ccc(F)cc1)Nc1ccc2ccccc2n1`: 14.2%; `COc1cc(C(=O)NCC(c2ccco2)N2CCCC2)ccc1OCc1c(C)noc1C` (stereo not shown): -21.1%; `CC1CN(CCOc2ccc(Cl)c(Cl)c2)CC(C)O1.O=C(O)C(=O)O` (stereo not shown): -5.18%.
The same measure for `Fc1cccc(Cc2noc(CN3CCCN(C4Cc5ccccc5C4)CC3)n2)c1`: -86.5%; for `O=C(NC1CCCN(c2ccc(C(F)(F)F)cn2)C1)c1ccncc1` (stereo not shown): -69.2%; for `C=CCNc1oc(-c2cccs2)nc1S(=O)(=O)c1ccccc1`: -24.7%.
Next, `COC(=O)c1ccc(Oc2cc(C)nc(Cl)n2)cc1`: 13.9%; `CCOC(=O)C1CCN(S(=O)(=O)c2ccc3c(c2)CC(=O)N3C)CC1`: -22%; `COC(=O)c1ccc(CSc2nnc3c(n2)[nH]c2ccccc23)cc1`: -23.1%.
For `Clc1ccccc1Cn1c(/C=C/c2ccco2)nc2ccccc21`, the “hERG current change (%, negative = inhibition) at 10uM” value is 13.5%.
On to `Clc1nc2sccn2c1/C=N/n1cnc2ccccc21`, for which the “hERG current change (%, negative = inhibition) at 10uM” value is -10%.
With `CCOc1ccc(C(=O)Nc2ccc(N3CCN(C)CC3)cc2)cc1[N+](=O)[O-]`, the “hERG current change (%, negative = inhibition) at 10uM” value is recorded as -57.3%.
On to `Cc1ccc(F)cc1NC(=O)N1CCN(c2ccnc3cc(Cl)ccc23)CC1`, for which the “hERG current change (%, negative = inhibition) at 10uM” value is given as -67%.
The same measure for `O=C(CCc1ccccn1)N1CCCC(N2CCN(c3cccc(C(F)(F)F)c3)CC2)C1` (stereo not shown): -68.2%; for `CC(/C=C/C=C/c1ccccc1)=N/NC(=O)c1ccc2c(c1)OCCO2`: 7.79%.
As to `CCOC(=O)N1CCN(Cc2nc(-c3ccc(C)cc3)no2)CC1`, the “hERG current change (%, negative = inhibition) at 10uM” value is -17.6%.
The same measure for `CC(=O)Nc1sc2c(c1CN1CCN(c3ccccn3)CC1)CCCC2`: -55.3%; for `CCCn1c2ccccc2c2cnn(CC(=O)NC3CCCCC3)c(=O)c21`: 2.23%; for `Cc1occc1-c1nnc(SCC(=O)NCCc2ccccc2)n1Cc1ccccc1`: -81.1%.
The same measure for `Cc1cccc(NC(=O)COc2coc(CN3CCc4ccccc4C3)cc2=O)c1`: -8.19%; for `Cc1csc(NC(=O)c2ccc(C)s2)n1`: 6.99%.
The same measure for `Cl.OC(COc1c(F)cc(Br)cc1F)CN1CCN(c2ccc(F)cc2)CC1` (stereo not shown): -25.7%; for `CCc1ccc(C(=O)NNc2ccc(S(N)(=O)=O)cc2)cc1`: 9.05%.
With `COc1ccc(C(CNC(=O)c2cccc(S(=O)(=O)NCc3ccccc3)c2)N(C)C)cc1` (stereo not shown), the “hERG current change (%, negative = inhibition) at 10uM” value is listed as -24.3%.
`CCOCCCn1c(SCC(=O)Nc2cc(OC)ccc2OC)nc2ccccc2c1=O`: the “hERG current change (%, negative = inhibition) at 10uM” value is -55.7%.
Take `O=C(O)CC(NC(=O)C(c1ccccc1)c1ccccc1)c1cccc([N+](=O)[O-])c1` (stereo not shown): the “hERG current change (%, negative = inhibition) at 10uM” value was 2.05%.
Next, `C/C(=C\c1ccccc1)CN1CCN(c2ccccc2)CC1`: -3.31%; `CC(C)(C)NC(=O)C(c1ccc(F)cc1)N(Cc1ccccc1Cl)C(=O)c1ccn[nH]1` (stereo not shown): 25.6%; `CC1CC(C)CN(CCOc2ccc(Br)cc2)C1.O=C(O)C(=O)O` (stereo not shown): -60.3%.
Regarding `Cc1cccc(N(CC(=O)N/N=C/c2ccccc2C(=O)O)S(C)(=O)=O)c1C`, the “hERG current change (%, negative = inhibition) at 10uM” value is -28.9%.
For `Cc1cc(=O)n(Cc2ccccc2)c2ccccc12`, the “hERG current change (%, negative = inhibition) at 10uM” value came to 4.79%.
Next, `CCN(CC)C(=O)CSc1nc(N)c(C#N)c(-c2cccs2)c1C#N`: 15.5%; `O=C(NCCCn1ccnc1)/C(=C\c1ccc(Br)cc1)NC(=O)c1ccccc1`: -75.8%.
The same measure for `O=C(NCC1CCCN(C(=O)c2cscn2)C1)c1ccc(-c2ccccc2)cc1` (stereo not shown): -15.1%.
The same measure for `Cc1ccc(CN(CC(=O)NCc2ccc3c(c2)OCO3)C(=O)c2csnn2)cc1`: -50.5%; for `Cc1ccc(C2CC2C(=O)NNC(=S)Nc2cccc(Cl)c2)cc1` (stereo not shown): -4.44%.
With `COc1ccccc1CC1C(=O)C2CCN1CC2` (stereo not shown), the “hERG current change (%, negative = inhibition) at 10uM” value is reported as 14.5%.
Turning to `CCn1cc(C(=O)NCc2ccco2)c(=O)c2cc(F)c(N3CCN(C(=O)c4ccco4)CC3)cc21`, the “hERG current change (%, negative = inhibition) at 10uM” value was determined as -26.4%.
The same measure for `CC(Sc1nnc(N)s1)C(=O)NCc1ccc2c(c1)OCO2` (stereo not shown): 0.709%; for `CCN1CCN(C(CNS(=O)(=O)c2ccc(Cl)cc2)c2cccnc2)CC1` (stereo not shown): -74.2%; for `CCC(=O)NCCn1c(C)cc2ccccc21`: -0.267%.
In the case of `CC1CCC(NS(=O)(=O)c2ccc(N3CCCC3=O)cc2)CC1` (stereo not shown), the “hERG current change (%, negative = inhibition) at 10uM” value is on record as 1.51%.
Next, `COc1ccc2cc(CCNC(=O)C(C)C)c(=O)[nH]c2c1`: 13.4%.
Next, `CC(C)CCNC(=O)C1CC2Cn3c(nc4cc(Cl)c(Cl)cc43)C2N1C` (stereo not shown): -56%.
